The values that follow come from PMC7862700, “An all-to-all approach to the identification of sequence-specific readers for epigenetic DNA modifications on cytosine”.

Holding throughout (experiment): DAPPL (digital affinity profiling via proximity ligation, sequencing); 10 mM Tris-HCl pH 7.5, 50 mM NaCl, 1 mM DTT, 4% glycerol, room temperature, 30 min; GST-TFs on glutathione beads, 16-mer random dsDNA library, 0.1% formaldehyde crosslink after washing; high values mean tight binding
Holding throughout (conditions): protein: recombinant; tags: N-terminal GST; dsDNA, one strand shown

The target of experiment [1] is T1, ELK1 (Homo sapiens, UniProt P19419 1-428).
T1 sequence: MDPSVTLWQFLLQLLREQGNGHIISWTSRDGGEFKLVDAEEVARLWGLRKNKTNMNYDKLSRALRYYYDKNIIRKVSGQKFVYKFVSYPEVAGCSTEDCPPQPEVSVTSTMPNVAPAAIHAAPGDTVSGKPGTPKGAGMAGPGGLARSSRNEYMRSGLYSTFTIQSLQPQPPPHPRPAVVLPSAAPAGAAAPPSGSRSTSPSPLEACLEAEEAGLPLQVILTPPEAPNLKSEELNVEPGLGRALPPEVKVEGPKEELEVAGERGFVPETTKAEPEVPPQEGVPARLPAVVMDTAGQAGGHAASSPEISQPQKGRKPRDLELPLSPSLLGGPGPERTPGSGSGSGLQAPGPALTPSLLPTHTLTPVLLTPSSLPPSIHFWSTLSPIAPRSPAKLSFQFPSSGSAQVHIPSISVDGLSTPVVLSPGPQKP
Put shortly: (§1)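 Binding signal is each hexamer's read frequency for a factor divided by its frequency in the tag-only sample. The factors were GST-fused human transcription factors from yeast, captured on glutathione beads, DNA-barcoded and pooled with that sample. Pools were incubated with 200 nmole of a random double-stranded 16-mer DNA library in Tris/NaCl/DTT/glycerol buffer at room temperature for 30 min, then washed, crosslinked with 0.1% formaldehyde, proximity-ligated with BsaI/T4 ligase (1 h, 37 °C), PCR-amplified and sequenced on an Illumina NextSeq500.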

For experiment [2], the target named is T2, GABPA (Homo sapiens, UniProt Q06546 1-454).
T2 sequence: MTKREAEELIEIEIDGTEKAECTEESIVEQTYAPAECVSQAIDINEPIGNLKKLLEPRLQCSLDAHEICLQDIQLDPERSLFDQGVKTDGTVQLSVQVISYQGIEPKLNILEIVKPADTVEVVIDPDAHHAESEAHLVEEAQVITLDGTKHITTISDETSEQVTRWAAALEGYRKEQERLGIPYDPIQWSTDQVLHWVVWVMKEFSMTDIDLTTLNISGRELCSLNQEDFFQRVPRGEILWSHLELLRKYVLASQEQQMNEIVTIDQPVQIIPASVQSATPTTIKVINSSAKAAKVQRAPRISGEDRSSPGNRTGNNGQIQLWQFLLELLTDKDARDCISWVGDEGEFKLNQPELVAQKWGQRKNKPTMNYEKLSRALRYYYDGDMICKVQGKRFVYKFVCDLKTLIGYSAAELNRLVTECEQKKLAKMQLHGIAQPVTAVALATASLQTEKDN
The method, boiled down: as §1

Experiment [3] addresses T3, ERG (Homo sapiens, UniProt P11308 1-479).
T3 sequence: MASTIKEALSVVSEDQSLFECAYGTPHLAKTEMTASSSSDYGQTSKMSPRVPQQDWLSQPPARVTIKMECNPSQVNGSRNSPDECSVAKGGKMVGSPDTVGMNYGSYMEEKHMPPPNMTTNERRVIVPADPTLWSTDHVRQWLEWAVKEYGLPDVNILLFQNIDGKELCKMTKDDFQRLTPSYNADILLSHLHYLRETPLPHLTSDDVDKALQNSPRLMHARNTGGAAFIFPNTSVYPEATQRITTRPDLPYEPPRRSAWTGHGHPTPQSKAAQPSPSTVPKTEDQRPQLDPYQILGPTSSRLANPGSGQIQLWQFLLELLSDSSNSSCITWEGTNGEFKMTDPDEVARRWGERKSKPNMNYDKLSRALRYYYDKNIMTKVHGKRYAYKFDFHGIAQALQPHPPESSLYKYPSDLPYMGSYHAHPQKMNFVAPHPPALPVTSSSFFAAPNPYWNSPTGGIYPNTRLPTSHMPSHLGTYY
The method, boiled down:
as §1

Experiment [4] addresses ELF1 (Homo sapiens, UniProt P32519 1-619). Put shortly:
as §1

Experiment [5] concerns the target T4, EHF (Homo sapiens, UniProt Q9NZC4 1-300).
T4 sequence: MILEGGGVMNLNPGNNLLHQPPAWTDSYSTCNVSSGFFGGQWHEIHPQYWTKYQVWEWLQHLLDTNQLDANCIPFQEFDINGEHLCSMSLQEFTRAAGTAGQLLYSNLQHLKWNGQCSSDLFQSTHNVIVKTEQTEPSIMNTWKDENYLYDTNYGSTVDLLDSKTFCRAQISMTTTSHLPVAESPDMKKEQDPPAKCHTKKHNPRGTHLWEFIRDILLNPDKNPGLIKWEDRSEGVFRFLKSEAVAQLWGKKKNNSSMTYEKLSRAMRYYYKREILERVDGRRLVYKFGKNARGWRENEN
The method, boiled down:
as §1

Experiment [6] concerns the target SPI1 (Homo sapiens, UniProt P17947 1-270). The method, boiled down: as §1
The target in experiment [7] is T5, FEV (Homo sapiens, UniProt Q99581 1-238).
T5 sequence: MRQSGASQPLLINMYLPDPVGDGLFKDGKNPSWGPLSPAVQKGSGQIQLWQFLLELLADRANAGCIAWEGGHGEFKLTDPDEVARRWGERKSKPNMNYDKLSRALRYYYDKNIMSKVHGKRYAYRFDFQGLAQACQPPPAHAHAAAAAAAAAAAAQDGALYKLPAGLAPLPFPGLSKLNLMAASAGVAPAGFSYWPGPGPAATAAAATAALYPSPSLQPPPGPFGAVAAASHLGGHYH
Put shortly: as §1

For experiment [8], the target named is ETV5 (Homo sapiens, UniProt P41161 1-510). Put shortly:
as §1

Experiment [9] deals with ELF4 (Homo sapiens, UniProt Q99607 1-663). The method, boiled down:
as §1

Experiment [10] concerns the target T6, ELK4 (Homo sapiens, UniProt P28324-2 1-405).
T6 sequence: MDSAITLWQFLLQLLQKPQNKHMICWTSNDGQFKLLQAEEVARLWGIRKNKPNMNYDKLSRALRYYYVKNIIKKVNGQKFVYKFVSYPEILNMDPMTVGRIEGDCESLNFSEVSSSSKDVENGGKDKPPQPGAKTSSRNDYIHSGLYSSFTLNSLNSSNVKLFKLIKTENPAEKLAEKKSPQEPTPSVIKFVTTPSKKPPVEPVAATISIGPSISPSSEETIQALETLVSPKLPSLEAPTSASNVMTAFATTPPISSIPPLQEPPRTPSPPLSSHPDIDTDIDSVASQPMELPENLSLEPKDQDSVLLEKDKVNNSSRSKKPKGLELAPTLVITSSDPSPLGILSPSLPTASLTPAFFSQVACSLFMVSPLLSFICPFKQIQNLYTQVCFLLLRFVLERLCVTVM
Put shortly:
as §1

For experiment [11], the target named is T7, ETV2 (Homo sapiens, UniProt O00321 1-342).
T7 sequence: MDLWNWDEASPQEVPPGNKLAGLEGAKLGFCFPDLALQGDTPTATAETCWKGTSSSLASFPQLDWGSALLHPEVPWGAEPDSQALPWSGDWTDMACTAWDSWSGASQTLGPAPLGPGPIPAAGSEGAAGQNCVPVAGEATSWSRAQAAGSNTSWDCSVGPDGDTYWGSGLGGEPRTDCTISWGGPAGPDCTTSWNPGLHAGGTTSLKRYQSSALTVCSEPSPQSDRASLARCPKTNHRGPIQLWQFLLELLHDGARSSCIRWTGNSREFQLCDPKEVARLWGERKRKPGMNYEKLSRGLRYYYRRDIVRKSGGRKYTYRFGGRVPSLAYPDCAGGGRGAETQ
The method, boiled down: as §1

Experiment [12] deals with T8, ELF3 (Homo sapiens, UniProt P78545 1-371).
T8 sequence: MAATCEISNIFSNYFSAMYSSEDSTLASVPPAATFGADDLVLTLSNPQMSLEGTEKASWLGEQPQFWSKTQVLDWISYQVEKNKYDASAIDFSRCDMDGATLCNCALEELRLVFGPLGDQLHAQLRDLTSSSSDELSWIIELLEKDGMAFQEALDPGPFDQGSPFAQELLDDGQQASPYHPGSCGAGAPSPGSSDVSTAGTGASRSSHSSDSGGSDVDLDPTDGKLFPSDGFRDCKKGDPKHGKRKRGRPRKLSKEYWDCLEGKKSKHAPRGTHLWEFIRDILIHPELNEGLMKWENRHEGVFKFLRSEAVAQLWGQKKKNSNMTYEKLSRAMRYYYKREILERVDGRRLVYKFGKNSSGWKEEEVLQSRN
Put shortly: as §1

Experiment [13] has as its target ETV1 (Homo sapiens, UniProt P50549 1-477). Put shortly: as §1
Experiment [14] addresses T9, ERF (Homo sapiens, UniProt P50548 1-548).
T9 sequence: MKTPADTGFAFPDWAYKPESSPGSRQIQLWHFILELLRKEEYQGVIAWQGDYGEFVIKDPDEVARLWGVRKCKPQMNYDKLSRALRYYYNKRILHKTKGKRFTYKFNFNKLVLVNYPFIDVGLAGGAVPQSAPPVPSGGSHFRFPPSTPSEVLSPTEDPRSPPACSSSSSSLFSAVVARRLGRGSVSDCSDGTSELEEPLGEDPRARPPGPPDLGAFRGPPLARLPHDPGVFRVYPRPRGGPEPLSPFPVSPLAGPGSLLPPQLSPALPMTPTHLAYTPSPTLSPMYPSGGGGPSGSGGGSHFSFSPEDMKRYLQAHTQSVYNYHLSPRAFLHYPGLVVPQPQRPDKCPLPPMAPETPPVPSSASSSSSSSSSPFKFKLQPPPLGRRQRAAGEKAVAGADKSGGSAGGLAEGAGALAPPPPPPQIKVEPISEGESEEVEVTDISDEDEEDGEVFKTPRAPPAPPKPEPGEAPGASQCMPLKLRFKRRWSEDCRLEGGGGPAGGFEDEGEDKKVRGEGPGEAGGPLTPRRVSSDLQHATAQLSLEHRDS
The method, boiled down:
as §1

Experiment [15] concerns the target T10, ETV3L (Homo sapiens, UniProt Q6ZN32 1-361).
T10 sequence: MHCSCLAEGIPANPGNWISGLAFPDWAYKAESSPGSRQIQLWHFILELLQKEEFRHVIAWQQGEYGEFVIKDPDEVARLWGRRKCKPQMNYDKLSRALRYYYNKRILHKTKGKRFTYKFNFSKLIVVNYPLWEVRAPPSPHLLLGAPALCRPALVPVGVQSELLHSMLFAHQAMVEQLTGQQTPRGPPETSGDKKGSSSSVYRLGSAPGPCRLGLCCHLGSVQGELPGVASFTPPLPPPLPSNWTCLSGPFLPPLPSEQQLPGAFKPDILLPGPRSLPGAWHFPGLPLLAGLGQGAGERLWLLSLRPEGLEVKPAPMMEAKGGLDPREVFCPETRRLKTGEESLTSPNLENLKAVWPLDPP
Put shortly:
as §1

Experiment [16] deals with T11, ETS2 (Homo sapiens, UniProt P15036 1-469).
T11 sequence: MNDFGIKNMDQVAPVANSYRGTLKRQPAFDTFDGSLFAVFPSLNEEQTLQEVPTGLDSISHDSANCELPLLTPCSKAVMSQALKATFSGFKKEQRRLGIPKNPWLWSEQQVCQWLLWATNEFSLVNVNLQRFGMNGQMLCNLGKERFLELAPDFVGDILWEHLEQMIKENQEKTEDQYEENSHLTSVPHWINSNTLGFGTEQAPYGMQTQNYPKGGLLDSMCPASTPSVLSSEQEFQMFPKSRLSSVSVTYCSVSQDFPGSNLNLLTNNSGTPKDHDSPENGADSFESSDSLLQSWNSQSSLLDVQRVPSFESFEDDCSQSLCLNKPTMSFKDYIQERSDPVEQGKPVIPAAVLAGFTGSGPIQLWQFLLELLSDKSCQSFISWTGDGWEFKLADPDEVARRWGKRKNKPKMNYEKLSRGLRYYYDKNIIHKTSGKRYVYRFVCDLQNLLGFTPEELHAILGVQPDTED
The method, boiled down:
as §1

The target in experiment [17] is T12, ETV7 (Homo sapiens, UniProt Q9Y603 1-341).
T12 sequence: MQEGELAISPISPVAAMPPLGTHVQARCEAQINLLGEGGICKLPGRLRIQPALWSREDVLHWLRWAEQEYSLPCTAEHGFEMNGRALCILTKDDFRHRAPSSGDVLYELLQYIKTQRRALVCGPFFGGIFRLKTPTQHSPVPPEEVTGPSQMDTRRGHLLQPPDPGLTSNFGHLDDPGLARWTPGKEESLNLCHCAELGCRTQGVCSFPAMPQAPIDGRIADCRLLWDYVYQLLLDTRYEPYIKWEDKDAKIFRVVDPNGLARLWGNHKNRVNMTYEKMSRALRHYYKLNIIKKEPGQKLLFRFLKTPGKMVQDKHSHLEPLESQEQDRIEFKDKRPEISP
Put shortly: as §1

In experiment [18] the target is T13, ETV3 (Homo sapiens, UniProt P41162-2 1-143).
T13 sequence: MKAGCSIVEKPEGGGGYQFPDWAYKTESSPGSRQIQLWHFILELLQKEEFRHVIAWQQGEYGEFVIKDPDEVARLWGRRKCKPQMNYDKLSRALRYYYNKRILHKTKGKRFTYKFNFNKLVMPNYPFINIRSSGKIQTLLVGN
Put shortly: as §1

In experiment [19] the target is ETV6 (Homo sapiens, UniProt P41212 1-452). The method, boiled down:
as §1

Sequence of ETV6 (P41212 whole entry): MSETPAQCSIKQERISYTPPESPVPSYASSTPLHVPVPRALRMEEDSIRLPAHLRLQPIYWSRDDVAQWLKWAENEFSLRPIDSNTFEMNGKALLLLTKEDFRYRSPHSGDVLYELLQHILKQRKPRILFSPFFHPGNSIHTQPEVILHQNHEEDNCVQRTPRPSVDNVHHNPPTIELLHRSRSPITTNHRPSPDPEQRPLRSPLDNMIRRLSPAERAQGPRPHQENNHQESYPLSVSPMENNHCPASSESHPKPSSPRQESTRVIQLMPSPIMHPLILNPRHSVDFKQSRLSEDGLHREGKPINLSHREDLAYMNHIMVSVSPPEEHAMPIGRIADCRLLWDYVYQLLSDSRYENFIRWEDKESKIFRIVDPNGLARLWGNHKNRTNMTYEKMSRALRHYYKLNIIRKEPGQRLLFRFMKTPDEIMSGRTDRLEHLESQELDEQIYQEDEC
Sequence of ELF4 (Q99607 whole entry): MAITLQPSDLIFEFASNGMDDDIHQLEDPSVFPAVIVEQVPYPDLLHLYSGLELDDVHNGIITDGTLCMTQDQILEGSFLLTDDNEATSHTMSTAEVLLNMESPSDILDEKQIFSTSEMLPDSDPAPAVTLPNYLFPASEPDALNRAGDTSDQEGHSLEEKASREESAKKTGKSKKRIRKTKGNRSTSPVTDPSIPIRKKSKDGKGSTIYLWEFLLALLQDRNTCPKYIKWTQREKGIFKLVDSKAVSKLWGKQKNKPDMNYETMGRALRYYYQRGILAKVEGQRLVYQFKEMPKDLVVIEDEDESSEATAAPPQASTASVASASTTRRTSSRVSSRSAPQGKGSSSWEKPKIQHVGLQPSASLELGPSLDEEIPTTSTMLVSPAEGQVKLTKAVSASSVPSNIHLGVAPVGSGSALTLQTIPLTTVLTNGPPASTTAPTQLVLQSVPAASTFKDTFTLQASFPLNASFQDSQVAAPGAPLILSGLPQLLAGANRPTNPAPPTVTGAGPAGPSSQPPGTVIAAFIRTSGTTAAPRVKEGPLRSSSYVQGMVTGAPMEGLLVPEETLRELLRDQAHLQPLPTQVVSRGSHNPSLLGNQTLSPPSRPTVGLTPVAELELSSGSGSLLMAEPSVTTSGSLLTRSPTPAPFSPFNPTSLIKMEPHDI
Sequence of ELF1 (P32519 whole entry): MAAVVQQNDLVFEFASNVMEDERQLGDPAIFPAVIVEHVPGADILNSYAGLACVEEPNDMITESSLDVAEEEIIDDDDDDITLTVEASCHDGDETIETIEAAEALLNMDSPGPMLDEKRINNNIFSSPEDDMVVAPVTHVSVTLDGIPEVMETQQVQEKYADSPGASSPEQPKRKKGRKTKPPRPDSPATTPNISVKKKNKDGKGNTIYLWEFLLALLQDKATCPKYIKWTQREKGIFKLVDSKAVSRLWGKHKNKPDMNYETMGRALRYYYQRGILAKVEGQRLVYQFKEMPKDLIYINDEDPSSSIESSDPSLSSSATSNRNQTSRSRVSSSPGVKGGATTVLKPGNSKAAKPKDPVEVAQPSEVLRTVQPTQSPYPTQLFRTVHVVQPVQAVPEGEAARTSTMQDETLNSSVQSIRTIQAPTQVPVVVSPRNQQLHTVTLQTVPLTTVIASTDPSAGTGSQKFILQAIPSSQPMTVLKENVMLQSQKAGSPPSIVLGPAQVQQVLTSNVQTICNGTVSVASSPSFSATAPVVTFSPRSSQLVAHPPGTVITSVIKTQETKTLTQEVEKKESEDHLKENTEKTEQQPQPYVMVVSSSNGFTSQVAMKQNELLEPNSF
Sequence of ETV1 (P50549 whole entry): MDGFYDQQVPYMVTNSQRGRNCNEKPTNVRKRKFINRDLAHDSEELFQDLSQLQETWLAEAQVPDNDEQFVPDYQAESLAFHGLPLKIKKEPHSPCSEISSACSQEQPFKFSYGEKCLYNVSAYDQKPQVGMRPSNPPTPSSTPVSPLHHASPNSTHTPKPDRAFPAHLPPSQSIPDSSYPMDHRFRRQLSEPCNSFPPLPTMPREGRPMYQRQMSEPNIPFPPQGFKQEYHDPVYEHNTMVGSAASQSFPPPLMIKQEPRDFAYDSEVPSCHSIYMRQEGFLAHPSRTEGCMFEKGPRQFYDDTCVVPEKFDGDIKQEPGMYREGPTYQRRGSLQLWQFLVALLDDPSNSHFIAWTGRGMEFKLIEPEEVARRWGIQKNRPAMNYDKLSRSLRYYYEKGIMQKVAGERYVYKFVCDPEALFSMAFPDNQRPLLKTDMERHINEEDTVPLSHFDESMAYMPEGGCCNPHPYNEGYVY
Sequence of ETV5 (P41161 whole entry): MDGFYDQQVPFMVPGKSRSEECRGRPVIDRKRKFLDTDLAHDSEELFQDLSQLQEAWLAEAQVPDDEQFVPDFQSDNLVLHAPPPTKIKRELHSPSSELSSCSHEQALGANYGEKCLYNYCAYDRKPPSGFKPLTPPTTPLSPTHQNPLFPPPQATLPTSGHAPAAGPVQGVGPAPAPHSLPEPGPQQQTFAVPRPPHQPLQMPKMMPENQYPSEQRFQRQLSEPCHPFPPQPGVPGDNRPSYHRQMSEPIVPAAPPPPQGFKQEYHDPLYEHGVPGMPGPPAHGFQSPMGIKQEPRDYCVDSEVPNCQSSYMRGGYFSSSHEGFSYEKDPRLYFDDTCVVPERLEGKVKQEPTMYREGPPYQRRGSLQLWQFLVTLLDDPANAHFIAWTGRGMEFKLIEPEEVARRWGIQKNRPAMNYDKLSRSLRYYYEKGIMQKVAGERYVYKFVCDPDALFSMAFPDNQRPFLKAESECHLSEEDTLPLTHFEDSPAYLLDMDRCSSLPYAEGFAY

Turning to GTGCAT, the binding signal is 1.05 fold enrichment (6-mer frequency, TF over GST control) in experiment [1]; 1.1 fold enrichment (6-mer frequency, TF over GST control) in [2]; 1.06 fold enrichment (6-mer frequency, TF over GST control) in [3]; 1.01 fold enrichment (6-mer frequency, TF over GST control) in [4]; 1.07 fold enrichment (6-mer frequency, TF over GST control) in experiment [5]; 1.15 fold enrichment (6-mer frequency, TF over GST control) in experiment [6]. Also, the binding signal is 1.06 fold enrichment (6-mer frequency, TF over GST control) in [7]; 1.13 fold enrichment (6-mer frequency, TF over GST control) in [8]; 1.08 fold enrichment (6-mer frequency, TF over GST control) in experiment [9]; 1.08 fold enrichment (6-mer frequency, TF over GST control) in [10]; 1.02 fold enrichment (6-mer frequency, TF over GST control) in experiment [11]; 1.03 fold enrichment (6-mer frequency, TF over GST control) in experiment [12]. Moreover, the binding signal in [13] is 1.05 fold enrichment (6-mer frequency, TF over GST control); in [14] it was 1.18 fold enrichment (6-mer frequency, TF over GST control); in experiment [15] it was 1.04 fold enrichment (6-mer frequency, TF over GST control); in experiment [16], 1.1 fold enrichment (6-mer frequency, TF over GST control); in experiment [17], 1.12 fold enrichment (6-mer frequency, TF over GST control); in [18], 1 fold enrichment (6-mer frequency, TF over GST control). Moreover, the binding signal in experiment [19] was 1.14 fold enrichment (6-mer frequency, TF over GST control).
